Activity calls are given as the source filed them.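 The calls were made as follows: active = fitted half-maximal effect concentration at or below the top concentration tested; inactive = the rest.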
Assay: TCF/LEF reporter activation, dose response, orthogonal assay for GSK3b inhibitor project, cell-based, HEK293T, firefly luciferase, dry powder (AID 624086)
Details: 24 h; series mostly up to 26 µM

outcome, inactive:
Cc1[nH]nc2c1C(c1ccc(F)cc1Cl)C1=C(CC(C)(C)CC1=O)N2 (configuration not stated)
COc1ccccc1C1C2=C(CC(C)(C)CC2=O)Nc2onc(C)c21 (configuration not stated)
Cc1cccc(C2C3=C(CC(C)(C)CC3=O)Nc3n[nH]c(C)c32)c1 (configuration not stated)
COc1ccccc1C1C2=C(CC(C)(C)CC2=O)Nc2n[nH]c(C(C)(C)C)c21 (configuration not stated)
O/N=C/c1cn(-c2ccccc2)nc1-c1ccc(F)cc1
Cc1[nH]nc2c1C(C)C1=C(CC(C)(C)CC1=O)N2 (configuration not stated)
COc1ccc(-c2nn(-c3ccccc3)cc2C(=O)O)cc1
CC1(C)CC(=O)C2=C(C1)Nc1n[nH]c(C(F)(F)F)c1C2c1cc(F)ccc1C(F)(F)F (configuration not stated)
Cc1ccccc1C1C2=C(CC(C)(C)CC2=O)Nc2n[nH]c(C)c21 (configuration not stated)
COc1ccc(C2C3=C(CC(C)(C)CC3=O)Nc3n[nH]c(C)c32)cc1 (configuration not stated)
Cc1ccc(-c2nn(-c3ccccc3)cc2/C=N/O)cc1
COc1ccc(-c2nn(-c3ccccc3)cc2CO)cc1
Cc1[nH]nc2c1C(c1ccc(Br)cn1)C1=C(CC(C)(C)CC1=O)N2 (configuration not stated)
Cc1[nH]nc2c1C(c1ccc(C#N)cc1)C1=C(CC(C)(C)CC1=O)N2 (configuration not stated)
CC1(C)CC(=O)C2=C(C1)Nc1n[nH]c(C(F)(F)F)c1C2c1cc(F)ccc1OC(F)(F)F (configuration not stated)
COc1ccccc1C1C(C(C)=O)=C(C)Nc2n[nH]c(C)c21 (configuration not stated)
COc1ccccc1C1C2=C(CC(C)(C)CC2=O)Nc2n[nH]c(-c3ccccc3)c21 (configuration not stated)
